Assay results as given in PubChem BioAssay (NCATS).
Inconclusive results are not listed. The source made the active and inactive calls. Calls come from the whole dose curve; as a rule, active = well fitted inhibition curve with a large enough effect; inconclusive = small, poorly fitted or top-dose-only effect; inactive = flat fitted curve, though single readings scatter.

What was measured:
PAD = experiment: qHTS profiling for inhibitors of Plasmodium falciparum proliferation (AID 504749); note: potency is the fitted concentration of half-maximal effect; settings: P. falciparum in erythrocytes, SYBR Green DNA, 72 h; series mostly up to 28.7 µM
Summary of the method: (§1)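 Infected RBCs, 0.3% parasitemia/2.5% Hct final; cpd 72 h, 37 C, 5% CO2; lysis buffer with saponin/triton/SYBR Green I, o/n RT dark; FI 485/535; norm. to artemisinin (0.29 uM) and DMSO.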

PC15 = experiment: as above; settings: P. falciparum in erythrocytes, SYBR Green DNA, 72 h; series mostly up to 28.7 µM
Summary of the method: as §1

PC26 = experiment: as above; settings: P. falciparum in erythrocytes, SYBR Green DNA, 72 h; series mostly up to 28.7 µM
Summary of the method: as §1

PC49 = experiment: as above; settings: P. falciparum in erythrocytes, SYBR Green DNA, 72 h; series mostly up to 28.7 µM
Summary of the method: as §1

SC27B = experiment: as above; settings: P. falciparum in erythrocytes, SYBR Green DNA, 72 h; series mostly up to 28.7 µM
Summary of the method: as §1

TAB109 = experiment: as above; settings: P. falciparum in erythrocytes, SYBR Green DNA, 72 h; series mostly up to 28.7 µM
Summary of the method: as §1

TAB113 = experiment: as above; settings: P. falciparum in erythrocytes, SYBR Green DNA, 72 h; series mostly up to 28.7 µM
Summary of the method: as §1

TAB165 = experiment: as above; settings: P. falciparum in erythrocytes, SYBR Green DNA, 72 h; series mostly up to 28.7 µM
Summary of the method: as §1

W2 = experiment: as above; settings: P. falciparum in erythrocytes, SYBR Green DNA, 72 h; series mostly up to 28.7 µM
Summary of the method: as §1

CRL-7250 = normal cell line; experiment: Cytotoxic Profiling of Annotated Libraries Using Quantitative High-Throughput Screening (AID 1296008); settings: Five cell lines viability, CellTiter-Glo ATP luminescence, 48-72 h; active compounds read low; for max response: % is set by controls: 0 for no effect and ±100 for the full control effect
Summary of the method: (§2)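 Cytotoxicity was measured as CellTiter-Glo ATP luminescence, read after 10 min at room temperature. Compound treatment of the cells lasted 48 or 72 hr at 37 degrees Celsius in a qHTS format.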

HEK293 = experiment: as above; settings: Five cell lines viability, CellTiter-Glo ATP luminescence, 48-72 h; active compounds read low
Summary of the method: as §2

HaCat [1] = experiment: as above; settings: Five cell lines viability, CellTiter-Glo ATP luminescence, 48-72 h; active compounds read low
Summary of the method: as §2

KB-3-1 = experiment: as above; settings: Five cell lines viability, CellTiter-Glo ATP luminescence, 48-72 h, active compounds read low
Summary of the method: as §2

NIH3T3 = experiment: as above; settings: Five cell lines viability, CellTiter-Glo ATP luminescence, 48-72 h; active compounds read low
Summary of the method: as §2

HACAT [2] = experiment: qHTS assay to identify novel small-molecules to repurpose for Merkel cell carcinoma treatment (AID 1296009); settings: MCC and control cell lines, CellTiter-Glo viability, 72 h; at 44.8 µM (top of the series) unless noted; for activity change, negative = cytotoxicity: % is set by controls: 0 for no effect and ±100 for the full control effect
Summary of the method: (§3)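 72 hr, 37 degree celsius; NPC 8-pt / MIPE 11-pt dose response; compound pinned in DMSO; CellTiter-Glo, 10 min RT, luminescence; normalized to no-cell and DMSO controls.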

MCC-13 = experiment: as above; settings: MCC and control cell lines, CellTiter-Glo viability, 72 h; series mostly up to 46 µM
Summary of the method: as §3

MKL-1 = experiment: as above; settings: MCC and control cell lines, CellTiter-Glo viability, 72 h; series mostly up to 46 µM
Summary of the method: as §3

MKL-2 = experiment: as above; settings: MCC and control cell lines, CellTiter-Glo viability, 72 h; series mostly up to 46 µM
Summary of the method: as §3

MCC-26 = experiment: as above; settings: MCC and control cell lines, CellTiter-Glo viability, 72 h; series mostly up to 46 µM
Summary of the method: as §3

HEK293T = experiment: as above; settings: MCC and control cell lines, CellTiter-Glo viability, 72 h; at 44.8 µM (top of the series) unless noted
Summary of the method: as §3
Note: nearly all actives have a fitted effect of over 60% in size.

CC(=O)Nc1cccc(O)c1
inactive: Potency (PAD) | Potency (PC15) | Potency (PC26) | Potency (PC49) | Potency (SC27B) | Potency (TAB109) | Potency (TAB113) | Potency (TAB165) | Potency (W2) | max response (CRL-7250) -4.66% | max response (HEK293) 4.09% | outcome (HaCat [1]) | max response (KB-3-1) 0.376% | max response (NIH3T3) 0.534% | outcome (HACAT [2]) | outcome (MCC-13) | outcome (MKL-1) | outcome (MKL-2)

CCN1CC(CCN2CCOCC2)C(c2ccccc2)(c2ccccc2)C1=O (stereo unspecified)
inactive: Potency (PAD) | Potency (PC15) | Potency (PC26) | Potency (PC49) | Potency (SC27B) | Potency (TAB113) | Potency (TAB165) | max response (CRL-7250) 2.93% | max response (HEK293) -5.24% | outcome (HaCat [1]) | max response (KB-3-1) -4.5% | max response (NIH3T3) 2.99% | outcome (HACAT [2]) | outcome (MCC-13) | outcome (MCC-26) | outcome (MKL-1) | outcome (MKL-2)
active: Potency (W2) 9.53 µM

C/C=C1\[C@H]2C=C(C)C[C@]1(N)c1ccc(=O)[nH]c1C2
inactive: max response (CRL-7250) -0.0215% | outcome (HEK293) | max response (HaCat [1]) 4.06% | max response (KB-3-1) -3.64% | max response (NIH3T3) -4.73% | outcome (HEK293T) | outcome (MCC-13) | outcome (MCC-26) | outcome (MKL-1) | outcome (MKL-2)

O=C(O)CCCCC1CCSS1 (stereo unspecified)
inactive: Potency (PAD) | Potency (PC15) | Potency (PC26) | Potency (PC49) | Potency (SC27B) | Potency (TAB109) | Potency (TAB113) | Potency (TAB165) | Potency (W2) | max response (CRL-7250) -4.66% | max response (HEK293) 0.811% | outcome (HaCat [1]) | max response (KB-3-1) 3.98% | max response (NIH3T3) 1.45% | outcome (HACAT [2]) | outcome (MCC-13) | outcome (MKL-1) | outcome (MKL-2)

N[C@@H](Cc1ccc(O)cc1)C(=O)O
inactive: Potency (PAD) | Potency (PC15) | Potency (PC26) | Potency (PC49) | Potency (SC27B) | Potency (TAB109) | Potency (TAB113) | Potency (TAB165) | Potency (W2) | max response (CRL-7250) 1.09% | max response (HEK293) 3.89% | outcome (HaCat [1]) | max response (KB-3-1) -4.34% | outcome (NIH3T3) | outcome (HACAT [2]) inactive [at 9.27 µM] | activity change, negative = cytotoxicity (MCC-13) 12.1% [at 9.22 µM] | activity change, negative = cytotoxicity (MCC-26) 4.77% [at 9.22 µM] | activity change, negative = cytotoxicity (MKL-1) 3.97% [at 9.22 µM] | activity change, negative = cytotoxicity (MKL-2) -20.6% [at 9.22 µM]

CC[C@]12CCCN3CCc4c(n(c5ccccc45)[C@@](O)(C(=O)OC)C1)[C@@H]32
inactive: outcome (CRL-7250) | max response (HEK293) 0.673% | outcome (HaCat [1]) | max response (KB-3-1) 3.99% | outcome (NIH3T3) | outcome (HACAT [2]) | outcome (MCC-13) | outcome (MKL-1) | outcome (MKL-2)

NC(=O)N[C@@H](CCC(=O)O)C(=O)O
inactive: outcome (CRL-7250) | max response (HEK293) -4.43% | outcome (HaCat [1]) | max response (KB-3-1) -19.7% | outcome (NIH3T3) | outcome (HACAT [2]) | outcome (MCC-13) | outcome (MKL-1) | outcome (MKL-2)

NCC1CCC(C(=O)Oc2ccc(CCC(=O)O)cc2)CC1 (stereo unspecified)
inactive: Potency (PAD) | Potency (PC15) | Potency (PC26) | Potency (PC49) | Potency (SC27B) | Potency (TAB109) | Potency (TAB113) | Potency (TAB165) | Potency (W2) | max response (CRL-7250) -11.6% | max response (HEK293) -1.47% | outcome (HaCat [1]) | max response (KB-3-1) -7.85% | max response (NIH3T3) -0.473% | outcome (HACAT [2]) | outcome (MCC-13) | outcome (MCC-26) | outcome (MKL-1) | outcome (MKL-2)

CC(=O)OCC(COC(C)=O)OC(C)=O
inactive: Potency (PAD) | Potency (PC15) | Potency (PC26) | Potency (PC49) | Potency (SC27B) | Potency (TAB109) | Potency (TAB113) | Potency (TAB165) | Potency (W2) | max response (CRL-7250) -1.86% | max response (HEK293) -3.97% | outcome (HaCat [1]) | max response (KB-3-1) 8.48% | outcome (NIH3T3) | outcome (HACAT [2]) | outcome (MCC-13) | outcome (MCC-26) | outcome (MKL-1) | outcome (MKL-2)

CC(=O)SC[C@@H](Cc1ccccc1)C(=O)NCC(=O)OCc1ccccc1
inactive: Potency (PAD) | Potency (PC15) | Potency (PC26) | Potency (PC49) | Potency (SC27B) | Potency (TAB109) | Potency (TAB113) | Potency (TAB165) | Potency (W2) | outcome (CRL-7250) | max response (HEK293) -5.72% | outcome (HaCat [1]) | max response (KB-3-1) 6.03% | max response (NIH3T3) -11.9% | outcome (HACAT [2]) | outcome (MCC-13) | outcome (MCC-26) | outcome (MKL-1) | outcome (MKL-2)

Nc1ccncc1N
inactive: Potency (PAD) | Potency (PC15) | Potency (PC26) | Potency (PC49) | Potency (SC27B) | Potency (TAB109) | Potency (TAB113) | Potency (TAB165) | Potency (W2) | max response (CRL-7250) -6.31% | max response (HEK293) -11.7% | outcome (HaCat [1]) | max response (KB-3-1) 10.8% | max response (NIH3T3) -1.29% | outcome (HACAT [2]) | outcome (MCC-13) | outcome (MCC-26) | outcome (MKL-1) | outcome (MKL-2)

NS(=O)(=O)c1ccc(NC(=O)CCC(=O)O)cc1
inactive: Potency (PAD) | Potency (PC15) | Potency (PC26) | Potency (PC49) | Potency (SC27B) | Potency (TAB109) | Potency (TAB113) | Potency (TAB165) | Potency (W2) | max response (CRL-7250) -4.29% | max response (HEK293) -0.661% | outcome (HaCat [1]) | max response (KB-3-1) -4.48% | outcome (NIH3T3) | outcome (HACAT [2]) | outcome (MCC-13) | outcome (MCC-26) | outcome (MKL-1) | outcome (MKL-2)

CC(=O)Oc1cccc(O)c1
inactive: Potency (PAD) | Potency (PC15) | Potency (PC26) | Potency (PC49) | Potency (SC27B) | Potency (TAB109) | Potency (TAB113) | Potency (TAB165) | Potency (W2) | max response (CRL-7250) 2.6% | max response (HEK293) 2.67% | outcome (HaCat [1]) | max response (KB-3-1) -9.73% | outcome (NIH3T3) | outcome (HACAT [2]) | outcome (MCC-13) | outcome (MKL-1) | outcome (MKL-2)

O=C(O)c1cc(=O)c2ccccc2o1
inactive: Potency (PAD) | Potency (PC15) | Potency (PC26) | Potency (PC49) | Potency (SC27B) | Potency (TAB109) | Potency (TAB113) | Potency (TAB165) | max response (CRL-7250) 2.58% | max response (HEK293) -0.978% | outcome (HaCat [1]) | max response (KB-3-1) -5.78% | outcome (NIH3T3) | outcome (HACAT [2]) | outcome (MCC-13) | outcome (MKL-1) | outcome (MKL-2)
